# Source: PubChem BioAssay (Tox21)
# Inconclusive results are not listed. A call without a number means that no potency is given here. The source made the active and inactive calls. Calls come from the whole dose curve; as a rule, active = well fitted cell-killing curve with a large enough effect in the repeat runs; inconclusive = weak or mixed curves, or effect the other way; inactive = flat fitted curve, though single readings scatter.
# Assay: qHTS RealTime-Glo MT Cell Viability Assay in HepG2 cells - 0 hour (AID 1224889); note: nearly all actives have a fitted effect of over 50% in size
# Settings: RealTime-Glo luminescence; series mostly up to 76.8 µM
# Procedure, shortened: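 HepG2 cells were seeded at 600 cells/well together with NanoLuc luciferase and a cell-permeant prosubstrate, preincubated 5 h at 37 C/5% CO2, then pin-dosed with compounds in DMSO. Nonlytic luminescence from viable cells was read at each time point.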
row,Compound,Potency
1,CC(CCO)CCc1ccccc1 (configuration not stated),inactive
2,CSc1ccc(Oc2ccc(S(N)(=O)=O)cc2CN(C)C)cc1C,inactive
3,Cc1nccn1-c1ccc(Sc2cccc(C3(C(N)=O)CCOCC3)c2)cc1,inactive
4,ON(Cc1ccccc1)Cc1ccccc1,inactive
5,CC(C)CCCCCOC(=O)CCCCC(=O)OCCCCCC(C)C,inactive
6,C[Si]1(C)O[Si](C)(C)O[Si](C)(C)O1,inactive
7,CCCCN(CCCC)CCCOC(=O)c1ccc(N)cc1,inactive
8,CCN(CC)CCNC(=O)c1ccc(NC(C)=O)cc1,inactive
9,CC(C)CCCCCCOC(=O)CCCCC(=O)OCCCCCCC(C)C,inactive
10,C/C(=N/NC(=O)c1ccncc1)C(=O)O,inactive
11,Nc1c(I)cc(I)c(C(=O)N(CCC(=O)O)c2ccccc2)c1I,inactive
12,CCCCCCCCCCCCCCC[C@H](O)[C@@H](N)CO,inactive
13,O=C(C(=O)c1ccccc1)c1ccccc1,inactive
14,Cc1ccc(/C=N/n2c(-c3ccccc3)csc2=S)cc1,inactive
15,Cc1occc1C(=O)Nc1ccc(C(=O)N2CCC(F)(F)/C(=C\C(=O)N3CCC(N4CCCCC4)CC3)c3ccccc32)cc1,inactive
16,O=C(OCCOCCO)c1ccccc1Nc1cccc(C(F)(F)F)c1,inactive
17,CC(=O)Oc1ccc(C(=C2CCCCC2)c2ccc(OC(C)=O)cc2)cc1,inactive
18,COCC(O)CO (configuration not stated),inactive
19,CC(C)c1nnc2ccc(-c3ocnc3-c3cc(F)ccc3F)cn12,inactive
20,O=C(CCCCCCCCC#CI)Oc1ccccc1,inactive
21,Cc1ccc(S)cc1,inactive
22,CO[Si](C)(OC)OC,inactive
